For 17 compounds, Potency results are on record in PubChem BioAssay (NCATS).

Holding throughout (assay): qHTS profiling for inhibitors of Plasmodium falciparum proliferation (AID 504749); also: nearly all actives have a fitted effect of over 60% in size
What all share (settings): P. falciparum in erythrocytes, SYBR Green DNA, 72 h; series mostly up to 28.7 µM

The test system of one experiment is DFO2036. The gist of the method: (§1)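 P. falciparum-infected erythrocytes (0.3% parasitemia, 2.5% hematocrit final) were exposed to compounds for 72 h at 37 C in 5% CO2, then lysed with SYBR Green buffer overnight at room temperature; parasite DNA fluorescence was normalized to artemisinin and DMSO controls.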
For a further experiment, the system named is DIV14. The gist of the method: as §1
For a further experiment, the system named is DIV17. In outline: as §1
In the next experiment the test system is DIV30. The gist of the method:
as §1

The next experiment relates to Dd2. In outline: as §1
A further experiment concerns FAB9. In outline:
as §1

For another experiment, the system named is GB4. The gist of the method:
as §1

The test system of a further experiment is ICS. The gist of the method:
as §1

The test system of the next experiment is ECU. The gist of the method:
as §1

The test system of another experiment is HB3. In outline: as §1

Inconclusive results are not listed. Activity calls are given as the source filed them. Calls follow the shape of the dose curve; as a rule, active = well fitted inhibition curve with a large enough effect; inconclusive = small, poorly fitted or top-dose-only effect; inactive = flat fitted curve, though single readings scatter.
Potency is read from the fitted curve at half-maximal effect.

For the compound `CC[N+](CC)(CCNC(=O)C(=O)NCC[N+](CC)(CC)Cc1ccccc1Cl)Cc1ccccc1Cl`, the Potency was 1.78 µM (active) with DFO2036; 4.26 µM (active) with DIV14; 4.78 µM (active) with DIV17; 6.01 µM (active) in the experiment on DIV30; 2.51 µM (active) with Dd2; 1.12 µM (active) with FAB9. Besides, the Potency with GB4 was 2.39 µM (active); in the experiment with ICS, 1.58 µM (active).

`Cc1c(C)n(CCN(C)C)c2ccc(C(=O)OCCN(C)C)cc12`: the Potency entry in the experiment with DFO2036, with DIV14, in the experiment on DIV17, in the experiment with DIV30, in the experiment with Dd2 and in the experiment with ECU was “inactive” in each case. Besides, the Potency entry in the experiment on FAB9 and in the experiment on HB3 was “inactive” in each case.

For `COc1cc(C(=S)N2CCOCC2)cc(OC)c1OC`, the Potency entry in the experiment with DFO2036, with DIV14, with DIV17, with DIV30, in the experiment on Dd2 and in the experiment on ECU was “inactive” each time. The Potency entry with FAB9, in the experiment with GB4, in the experiment on HB3 and in the experiment on ICS was “inactive” each time.

Take `Cc1c(C)n(Cc2ccccc2)c2ccc(C(=O)OCCN(C)C)cc12`: the Potency entry with DFO2036, in the experiment with DIV14, with DIV17, with DIV30, in the experiment on Dd2 and in the experiment with ECU was “inactive” in each case. For the same compound, the Potency entry in the experiment with FAB9 and in the experiment on HB3 was “inactive” each time.

`CCCCCCCCCCCCCCCCOP(=O)([O-])OCC[N+](C)(C)C`: the Potency entry with DFO2036, in the experiment on DIV14, in the experiment with DIV17, in the experiment on DIV30, in the experiment on Dd2 and in the experiment on ECU was “inactive” throughout. The Potency result in the experiment on FAB9 and in the experiment with ICS was “inactive” in each case.

On to `CNCCC(Oc1ccccc1C)c1ccccc1` (configuration not stated), for which the Potency entry in the experiment on DFO2036, with ECU, with FAB9, with GB4 and in the experiment on HB3 was “inactive” each time. Further, the Potency is 6.01 µM (active) in the experiment with DIV14, 6.75 µM (active) in the experiment with DIV17 and 7.08 µM (active) in the experiment on Dd2.

With `CN(C)CCOc1ccccc1Cc1ccccc1`, the Potency in the experiment on DFO2036 was 6.31 µM (active); with DIV14, 8.49 µM (active); in the experiment with DIV17 it was 10.7 µM (active); in the experiment with Dd2, 5.01 µM (active). The Potency result with DIV30, in the experiment with FAB9 and with HB3 was “inactive” each time.

As to `N[C@H](CO)C(=O)O`, the Potency entry in the experiment on DFO2036, with DIV14, in the experiment with DIV17, in the experiment on DIV30, in the experiment on Dd2 and in the experiment with ECU was “inactive” throughout. For the same compound, the Potency entry in the experiment on FAB9, in the experiment on GB4, with HB3 and in the experiment on ICS was “inactive” throughout.

On to `N[C@H](Cc1c[nH]c2ccccc12)C(=O)O`, for which the Potency result in the experiment on DFO2036, with DIV14, in the experiment on DIV17, with DIV30, in the experiment on ECU and with FAB9 was “inactive” in each case. Also, the Potency result with GB4, in the experiment on HB3 and in the experiment on ICS was “inactive” each time.

As to `COc1cc(NS(C)(=O)=O)ccc1Nc1c2ccccc2nc2ccccc12`, the Potency with DFO2036 is 2.82 µM (active); with DIV14 it was 1.9 µM (active); with DIV17 it was 1.51 µM (active); with DIV30 it was 4.26 µM (active); in the experiment on ECU, 3.16 µM (active); in the experiment on FAB9, 3.98 µM (active). Besides, the Potency was 5.01 µM (active) in the experiment with HB3 and 1.58 µM (active) with ICS.

As for `CN1CCC(=C2c3ccccc3Sc3ccccc32)CC1`, the Potency in the experiment on DFO2036 was 10 µM (active); with DIV14, 7.57 µM (active); in the experiment with DIV17, 12 µM (active); with DIV30 it was 9.53 µM (active); with Dd2 it was 4.47 µM (active); in the experiment on ECU, 7.08 µM (active). Further, the figures for the Potency in the experiment on GB4 and in the experiment with ICS were 3.38 µM (active) and 5.62 µM (active), respectively.

With `Oc1ccc(Cl)c2cccnc12`, the Potency entry in the experiment with DFO2036, in the experiment with DIV14, in the experiment with DIV17, in the experiment on DIV30, in the experiment on ECU and in the experiment with FAB9 was “inactive” in each case. Also, the Potency in the experiment on ICS was 11.2 µM (active).

`O=C(O)c1cc2cc(Cc3cccnc3)ccc2o1`: the Potency entry in the experiment with DFO2036, in the experiment with DIV14, in the experiment with DIV17, in the experiment with DIV30, in the experiment with Dd2 and in the experiment with ECU was “inactive” each time. The Potency result with FAB9, with GB4, with HB3 and in the experiment with ICS was “inactive” in each case.

For the compound `C[C@H]1C[C@H]2[C@@H]3CCC4=CC(=O)C=C[C@]4(C)[C@@]3(Cl)[C@@H](O)C[C@]2(C)[C@@]1(O)C(=O)CO`, the Potency entry in the experiment with DFO2036, in the experiment on DIV14, in the experiment with DIV17, in the experiment with Dd2, with ECU and in the experiment on FAB9 was “inactive” each time. Besides, the Potency entry in the experiment on GB4 and in the experiment with HB3 was “inactive” throughout.

Regarding `CCOc1ccc2nc3cc(N)ccc3c(N)c2c1`, the Potency in the experiment on DFO2036 is 5.62 µM (active); in the experiment with DIV14, 7.57 µM (active); with DIV17, 15.1 µM (active); in the experiment with Dd2 it was 2.51 µM (active); in the experiment with ECU it was 8.91 µM (active); in the experiment on FAB9, 7.94 µM (active). Besides, the Potency is 8.91 µM (active) with HB3 and 4.47 µM (active) in the experiment on ICS.

Consider `Clc1ccc2c(c1)CCc1cccnc1C2=C1CCNCC1`, for which the Potency result in the experiment with DFO2036, in the experiment with FAB9 and in the experiment on HB3 was “inactive” each time. For the same compound, the Potency in the experiment on DIV14 was 7.57 µM (active); in the experiment on DIV17 it was 9.53 µM (active); in the experiment on DIV30, 16.9 µM (active); with Dd2 it was 4.47 µM (active); in the experiment with ICS it was 11.2 µM (active).

For the compound `CCCCCCCCCCCCCCCCCC(=O)OCC(O)CO` (configuration not stated), the Potency entry in the experiment with DFO2036, in the experiment with DIV14, in the experiment with DIV17, in the experiment on Dd2, in the experiment with ECU and in the experiment with FAB9 was “inactive” each time. The Potency entry in the experiment on GB4, in the experiment on HB3 and in the experiment with ICS was “inactive” in each case.
